Screens (PubChem BioAssay)
IL1B secr inh: inflammasome signaling inhibition, IL-1 beta readout; THP-1 LPS/ATP IL-1B secretion, AlphaLISA, 16 h; hits give low values; activity change, % at 57.5 µM; 360,000 compounds, 4.7% hits; in the data active = activity change below about -50%; inconclusive = mostly about -30% to -49%
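Secreted IL-1B measured by AlphaLISA bead assay after 16 h compound exposure of THP-1 cells; compounds (final up to 57.5 uM) added 1 h before LPS (250 ng/mL) and ATP (1.25 mM) stimulation; lower signal means less secretion.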
HT1080 IDH1KD tx: HT-1080 IDH1 knockdown cell toxicity (counter line); HT-1080 IDH1 knockdown viability, ATP luminescence, 48 h; Potency, µM (doses to about 46.1 µM), inactives show top-dose activity, negative = toxicity, most hits filed as cytotoxic; 360,000 compounds, 2% hits; AID 686971;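 note: potency is the fitted concentration of half-maximal effect; 0% = DMSO wells and -100% = cell-free medium wells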
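CellTiter-Glo luminescence after 48 h compound exposure at 37 degrees C of IDH1-knockdown HT-1080 cells in 5% FBS RPMI. %Activity scaled between DMSO wells and cell-free media wells, with curves fitted and assigned curve classes.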
KB-V1 cytotox: kills drug-selected multidrug resistant KB-V1 cells | KB-V1 MDR cells viability, CellTiter-Glo, 72 h | AID 1347076 | 400,000 compounds, 3.4% hits | Potency, µM (top dose mostly 46.1 µM), most hits filed as cytotoxic; note: potency is the fitted concentration of half-maximal effect; nearly all actives have a fitted effect of over 60% in size
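KB-V1 MDR subline cells in DMEM (phenol-red free, 10% FBS) exposed to compounds in qHTS concentration series for 72 h at 37 degrees C. Viability read by CellTiter-Glo luminescence; concentration-effect curves fitted after normalization and correction.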
HT1080-NT tox: kills 2HG-producing HT-1080-NT fibrosarcoma cells; HT-1080-NT fibrosarcoma viability, CellTiter-Glo ATP luminescence, 48 h; Potency, µM (titrated, usually from 46.1 µM), for the others: at the top dose activity, negative = less viability, hits mostly cytotoxic; 360,000 compounds, 1.6% hits; AID 686970;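 note: NT is the 2HG producing partner of a matched IDH1 knockdown line; potency is the fitted concentration of half-maximal effect; 0% = DMSO-treated cells and -100% = media-only wells without cells; nearly all actives have a fitted effect of over 55% in size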
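HT-1080-NT; 750 cells/well; 5% FBS RPMI; 48 h compound, 37 degrees C; CellTiter-Glo luminescence; curve fitting and curve-class assignment.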
KB-3-1 tox: kills parental KB-3-1 adenocarcinoma cells | KB-3-1 viability, CellTiter-Glo ATP luminescence, 72 h | Potency, µM (titrated, usually from 46.1 µM), actives largely listed as cytotoxic | 400,000 compounds, 1.4% hits; note: potency is the fitted concentration of half-maximal effect; nearly all actives have a fitted effect of over 60% in size
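Using CellTiter-Glo luminescence, growth of non-resistant KB-3-1 adenocarcinoma cells is assessed 72 h after pin-tool compound addition at 37 °C. Normalized responses across the concentration series yield fitted curves.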
An asterisk follows results filed as active; i = inactive; ? = inconclusive; nt = not tested or not shown. Shown are actives, neighbours in structure and some others; about 8.8% of the full set was active somewhere. Unless noted, calls come from the whole dose curve; as a rule, active = well fitted curve in the direction sought with a large enough effect; inconclusive = small, poorly fitted or top-dose-only effect, or another doubt; inactive = no such curve, though single readings can be large; an effect the other way counts as inactive or inconclusive. Unless noted, % is set by controls: 0 for no effect and ±100 for the full control effect.

SMILES | IL1B secr inh | HT1080 IDH1KD tx | KB-V1 cytotox | HT1080-NT tox | KB-3-1 tox
CCOc1ccc(S(=O)(=O)N2CCOCC2)cc1NC(=O)CSCc1ccc(C)cc1 | 24.9 | ? | ? | 8.2µM* | 18.4µM*
COc1ccc(S(=O)(=O)N2CCOCC2)cc1NC(=O)CCNC(=O)c1ccc(Cl)cc1 | 2.2 | ? | i | 20.6µM* | i
NC(Cc1ccc(Cl)cc1)c1csc(Nc2ccc(C(F)(F)F)cn2)n1 (stereo not given) | -67.4* | ? | ? | ? | i
COc1cc(OC)c(NC(=O)CC(C)S(=O)(=O)c2ccc3c(c2)NC(=O)CO3)cc1Cl (stereo not given) | nt | nt | ? | nt | i
O=C(NCCCSc1ccccc1)c1cc(Br)ccc1O | -2.1 | 18.4µM* | i | ? | i
O=C(NCC(c1ccco1)N1CCCC1)c1ccc(Cl)c(S(=O)(=O)N2CCc3ccccc32)c1 (stereo not given) | -54.9* | ? | 1.64µM* | -24.9% | 2.31µM*
C=CCOc1ccc(CN(C)CC(O)COc2cccc3ccccc23)cc1 (stereo not given) | -59.2* | ? | i | ? | i
O=C1NNC(=O)C1c1ccccc1 | -6.1 | 9.9% | i | -0.2% | i
O=C(NCCSc1ccccc1)c1ccc(Br)cc1 | -6.2 | 26.3% | i | 13.5% | i
CN(Cc1ccc(Cl)cc1Cl)C(=O)c1cccc(S(=O)(=O)NCc2ccccc2)c1 | ? | -6.5% | 5.17µM* | -2.0% | ?
COc1ccc(CCNC(=O)CCN2C(=O)C(C)Oc3ccc(C)cc32)cc1OC (stereo not given) | 0.0 | -13.5% | 8.2µM* | 0.5% | i
CCOC(=O)C(=Cc1ccc(-n2cncn2)cc1)C(=O)OCC | -99.5* | 5.17µM* | i | 16.4µM* | ?
Cc1cc(/C=N/N2CCN(C)CC2)c(C)n1-c1ccc(Cl)cc1 | -5.6 | -24.5% | i | ? | i
Cc1ccccc1Nc1nc(Nc2ccccc2C)nc(SC2=NCCS2)n1 | ? | ? | 16.4µM* | ? | i
Cc1cc(C(=O)CSc2nnc(-c3ccccc3F)o2)c(C)n1Cc1cccs1 | 42.6 | -5.7% | ? | 6.7% | i
O=C(Nc1ccc(Nc2ccccc2)cc1)Nc1ccccc1Cl | ? | ? | ? | ? | i
CN(Cc1c(F)cccc1Cl)C(=O)c1cccc(S(=O)(=O)NCc2ccccc2)c1 | -22.6 | 2.5% | i | 7.4% | i
COc1ccc(S(=O)(=O)N2CCC[C@H]2C(=O)N2CCC[C@H]2C(=O)NCc2ccncc2)cc1C | -57.1* | 4.0% | ? | 1.1% | ?
CSc1ccc(/C=C2\C=C(C(O)c3ccc(SC)cc3)c3ccccc32)cc1 (stereo not given) | nt | nt | ? | nt | 16.4µM*
CCCNC(=O)c1csc2c1CCCCC2 | 36.1 | 13.6% | i | 5.0% | i
Cc1cc(C)nc(NCCO)n1 | 7.8 | 16.1% | i | 9.4% | i
O=C(CCC(=O)N1CCc2ccccc2C1)N1CCN(S(=O)(=O)c2ccccc2)CC1 | 17.3 | 5.4% | 13µM* | 6.3% | i
Cc1nn(C(=O)c2ccc(Cl)cc2)c(C)c1S(=O)(=O)N1CCCCCC1 | nt | nt | i | nt | i
COC(=O)CNC(=O)COC(=O)/C=C/c1ccc2ccccc2n1 | -103.3* | -20.9% | i | -25.4% | i
CC1(C(=O)NCc2ccccc2Br)CCN1Cc1ccc(-c2ccccn2)cc1 (stereo not given) | -28.9 | ? | 13µM* | ? | ?
SMILES | IL1B secr inh | HT1080 IDH1KD tx | KB-V1 cytotox | HT1080-NT tox | KB-3-1 tox
COc1ccc2c(c1)OC(c1ccccc1)(C(F)(F)F)NC2=O (stereo not given) | -1.8 | 4.2% | i | 23.9% | i
Cc1ccc(C)c(N2CCN(S(=O)(=O)c3ccc4[nH]c5c(c4c3)CCCCC5)CC2)c1 | nt | nt | ? | nt | i
Nc1ccc(C(=O)OCC(=O)N2c3ccccc3Sc3ccccc32)cc1[N+](=O)[O-] | -2.6 | -12.8% | 6.51µM* | -3.1% | ?
CCOc1ccc(C2=Nn3c(nnc3-c3ccc(OC)cc3)SC2)cc1 | 19.7 | 6.51µM* | 3.26µM* | ? | 2.91µM*
OCCNc1nc(Nc2cccc(O)c2)nc2ccccc12 | -104.9* | 0.0% | i | -11.3% | i
c1ccc(C2=Nn3c(nnc3-c3ccncc3)SC2)cc1 | -18.4 | 5.1% | i | 3.2% | i
CCOc1cc(C)c(S(=O)(=O)Nc2ccc3cn[nH]c3c2)cc1C | -69.6* | -13.2% | ? | -25.2% | 20.6µM*
O=C(Cn1ncc2c3ccccc3n(Cc3ccccc3)c2c1=O)NCc1ccccc1 | nt | nt | i | nt | i
S=C(NCc1ccccc1)Nc1cccc2cnccc12 | -9.6 | ? | ? | -3.7% | i
Cc1nccn1-c1ccc(C(F)(F)F)cc1[N+](=O)[O-] | 12.7 | 14.0% | i | -4.6% | ?
O=c1c(-c2cc3ccccc3o2)[n+]([O-])c2ccccc2n1OCc1ccccn1 | 0.0 | 3.0% | 3.66µM* | 0.7% | i
CSc1ccc(/C=C/C(=O)c2ccc(NC(=O)Cc3ccccc3)cc2)cc1 | -20.2 | 15.8µM* | ? | ? | i
COc1ccc(C(=O)NCC(c2ccco2)N2CCc3ccccc32)cc1 (stereo not given) | 63.6 | 5.8µM* | 7.31µM* | 4.11µM* | 5.8µM*
CCOc1ccc(NC(=O)CCn2c(=O)[nH]c3ccsc3c2=O)cc1 | 12.8 | 0.0% | i | 1.0% | i
CC(=O)NC1=C(N(C)C2CCS(=O)(=O)C2)C(=O)c2ccccc2C1=O (stereo not given) | ? | ? | i | ? | i
CCOC(=O)C1(Cc2ccccc2)CCN(Cc2cc(OC)c3c(c2)OCO3)CC1 | -83.4* | -18.1% | i | -16.2% | i
COc1ccc(-c2ccc(OC)c([C@H]3[C@@H]4C=CCC[C@@]4(C)C(=O)N3Cc3ccccc3)c2)cc1OC | 0.0 | ? | ? | -23.8% | ?
Cc1cccc(NC(=S)N/N=C/C(C)c2ccccc2)c1C (stereo not given) | -103.3* | -28.4% | i | -3.4% | ?
CCN1CCN(C(c2ccc(F)cc2)c2sc3nc(-c4ccco4)nn3c2O)CC1 (stereo not given) | nt | nt | i | nt | i
COc1ccc(/C=N/n2cnc3c([nH]c4ccccc43)c2=O)cc1CO | 6.0 | 2.9% | i | 0.0% | i
Cc1cccc(OC(=O)Cn2c(C(F)(F)F)nc3ccccc32)c1 | 47.5 | 17.3% | i | 15.9% | i
CCc1ccc(CN(C)C(=O)c2cc(COc3c(F)cccc3F)on2)cc1 | -58.2* | 17.1% | i | 6.8% | i
COc1ccccc1-n1cnnc1SCC(=O)c1cc(C)n(Cc2cccs2)c1C | 0.0 | -2.9% | 16.4µM* | -0.4% | i
